Laboratory results: ChEMBL document CHEMBL1157539, “Thousands of chemical starting points for antimalarial lead identification” (Nature, 2010)

Tests used:
Assay type in all cases: functional
Plasmodium falciparum [1] = experiment: GSK_TCMDC: Inhibition of Plasmodium falciparum 3D7 in whole red blood cells, using parasite LDH activity as an index of growth. Test compounds present at 2uM
Plasmodium falciparum [2] = experiment: GSK_TCMDC: Inhibition of Plasmodium falciparum Dd2 in whole red blood cells, using parasite LDH activity as an index of growth. Test compounds present at 2uM
HepG2 = experiment: GSK_TCMDC: Percent inhibition of human HepG2 cell line. Test compounds present at 10uM.

SMILES	Inhibition (Plasmodium falciparum [1]) [%]	Inhibition (Plasmodium falciparum [2]) [%]	Inhibition (HepG2) [%]
O=C(O)C(F)(F)F.O=S(=O)(NCCN1CCCC1)c1ccc(-c2cccc(CNC3Cc4ccccc4C3)c2)s1	98	69	57
CC(=O)c1c(C)[nH]c(C(=O)Nc2ccc(-c3nc4ccc(C)cc4s3)cc2)c1C	92	40	11
O=C(Cn1c(CCc2cccc(F)c2F)cc(=O)c2cccnc21)N(CCCn1ccnc1)Cc1ccc(-c2ccc(C(F)(F)F)cc2)cc1	96	47	38
CCN(CCCN1CCCCC1)c1cc(C)nc(Nc2ccc(Br)cc2F)n1.O=C(O)C(F)(F)F	95	24	32
CCCC1(NC[C@@H](O)[C@H](Cc2ccccc2)NC(=O)c2cc(NCC)cc(N3CCCCS3(=O)=O)c2)CCCCC1.Cl	100	98	4
Cc1cccc2nc(-c3ccc(-c4cccc(CN5CCC(C(N)=O)CC5)c4)s3)[nH]c12.O=C(O)C(F)(F)F	86	16	1
CCc1ccc(CN2CCCCC(NC(=O)c3cc(-c4ccccc4F)cs3)C2)cc1.O=C(O)C(F)(F)F (stereo not drawn)	87	12	25
Cc1cc(Oc2ccc(-n3ccnc3)cc2)nc(N2CCN(CCCN3CCCC3)CC2)n1.O=C(O)C(F)(F)F	90	7	5
CCN(CC)/C(=N/C(=N)Nc1ccc(Cl)c(Cl)c1)NCCCCCCN/C(=N\C(=N)Nc1ccc(Cl)c(Cl)c1)N(CC)CC	94	90	1
Nc1nc(N)c2cc(N(Cc3ccccc3)Cc3ccccc3)ccc2n1	99	88	69
O=C(N1CCN(c2cccc(C(F)(F)F)c2)CC1)C(Cl)(Cl)Cl	89	35	0
O=C(/C=C/c1ccc(Cl)cc1)NCCCCCN1CCCC(C(=O)Nc2ccc(F)c(Cl)c2)C1 (stereo not drawn)	94	6	27
CCN(CC)CCN(Cc1ccc(-c2ccc(C(F)(F)F)cc2)cc1)C(=O)Cn1c(CCc2cccc(F)c2F)nc(=O)c2ccc(C)cc21.O=C(O)C(O)C(O)C(=O)O	99	58	39
Cl.Clc1ccc2c(NCCNc3ccnc4cc(Cl)ccc34)ccnc2c1	100	96	6
CCN(CC)c1ccc(C(c2ccc(N(CC)CC)cc2)c2ccc([N+](=O)[O-])cc2)cc1	82	63	20
C[C@H](NC(=O)c1c(CN2CCC(N3CCCCC3)CC2)c(-c2ccccc2)nc2cc(O)ccc12)C1CCCCC1	99	72	77
Cc1cc(N[C@@H](CC(C)C)C(=O)NCc2cccs2)nc(Nc2ccccc2)n1.O=C(O)C(F)(F)F	100	57	18
COc1ccc(CNCc2cccc(-c3ccc(-c4nc5ccccc5[nH]4)cc3)c2)cc1.O=C(O)C(F)(F)F	100	60	22
Nc1cccc(CNCc2ccc(-c3cccc(-c4nc5cc(C(F)(F)F)ccc5[nH]4)c3)cc2)c1.O=C(O)C(F)(F)F	100	100	60
c1ccc(CNc2cc(-c3ccccn3)nc(-c3ccccn3)n2)cc1	84	89	88
COC(=O)C1=CNC=C(C(=O)OC)C1c1ccc(Cl)c([N+](=O)[O-])c1	93	79	0
CC(C)(C)c1ccc2oc(=O)n(C3CCN(C(=O)c4ccc([N+](=O)[O-])o4)CC3)c2c1	94	87	0
Cc1nn(-c2cccc(Cl)c2)c2c1C(C(=O)c1ccc3c(c1)OCO3)CC(=O)N2 (stereo not drawn)	98	95	5
CCC[C@@H]1CCN[C@H]([C@H](O)c2ccnc3ccc(OC)cc23)C1.Cl	99	69	0
CN(C)CCOc1ccc(-c2cc(-c3ccncc3)c(-c3ccc(Cl)c(O)c3)[nH]2)cc1.Cl	98	100	25
Cc1c(C)n(C2CCCC2)c2ncnc(OC3CCN(CC(=O)NC4CC4)CC3)c12	95	92	13
